Experimental data reported in PubChem BioAssay (NCI).
The panel holds about 79,000 compounds, 15% with a hit somewhere; the sample as a whole holds those more often. Activity calls are given as the source filed them. Cut-off read from the data, not from the text of the source: active = growth inhibition above about 70%; inactive = the rest.

How the values were obtained:
[1] = NCI Yeast Anticancer Drug Screen. Data for the rad52 strain (AID 147);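 note: 0% = growth of vehicle-treated control cultures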; settings: S. cerevisiae rad52 mutant growth inhibition, active compounds read high
How it was run: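 Genetically altered yeast (DNA damage repair defect) treated with compound; inhibition calculated relative to vehicle.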

[2] = NCI Yeast Anticancer Drug Screen. Data for the wt1 strain (AID 149);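 note: 0% = growth of vehicle-treated wt1 cultures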; settings: S. cerevisiae wt1 strain (SPY 50644) growth inhibition, active compounds read high
How it was run: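 Each compound is tested on wt1 yeast and the loss of growth versus vehicle gives the inhibition value.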

[3] = NCI Yeast Anticancer Drug Screen. Data for the rad50EPP+ strain (AID 151);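 note: 0% = growth of vehicle-treated control cultures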; settings: S. cerevisiae rad50 mutant strain, active compounds read high
How it was run: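 Strain rad50EPP+; compound exposure; % growth inhibition vs vehicle.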

[4] = NCI Yeast Anticancer Drug Screen. Data for the rad50 strain (AID 155);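 note: 0% = growth of vehicle-only cultures of the same strain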; settings: S. cerevisiae rad50 strain growth inhibition, active compounds read high
How it was run: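 Vehicle-treated cultures provide the reference for the growth inhibition reported for compound-exposed, repair-deficient yeast.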

[5] = NCI Yeast Anticancer Drug Screen. Data for the mec2-1 strain (AID 157); settings: S. cerevisiae mec2-1 strain, active compounds read high
How it was run: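 Cells of the genetically defined mec2-1 yeast strain are incubated with test compound. Inhibition of growth is calculated against vehicle-treated controls.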

[6] = NCI Yeast Anticancer Drug Screen. Data for the rad14 strain (AID 159);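 note: 0% = growth of vehicle-treated control cultures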; settings: S. cerevisiae rad14 strain growth inhibition, active compounds read high
How it was run: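 Inhibition of growth is reported for a repair-deficient yeast mutant following compound treatment, calculated relative to cultures that received vehicle.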

[7] = NCI Yeast Anticancer Drug Screen. Data for the sgs1 mgt1 strain (AID 161);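 note: 0% = growth of cultures given vehicle only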; settings: S. cerevisiae sgs1 mgt1 strain, active compounds read high
How it was run: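 Genetically altered yeast, compound exposure, growth inhibition relative to vehicle.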

[8] = NCI Yeast Anticancer Drug Screen. Data for the CLN2oe strain (AID 163);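 note: 0% = growth of vehicle-only control cultures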; settings: S. cerevisiae CLN2oe strain, active compounds read high
How it was run: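 Strain altered in cell-cycle control, incubated with compound; growth compared to solvent-treated controls.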

[9] = NCI Yeast Anticancer Drug Screen. Data for the bub3 strain (AID 167); settings: S. cerevisiae bub3 mutant strain, active compounds read high
How it was run: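 Mutant yeast screening strain plus compound; vehicle-treated cultures serve as the 0% inhibition reference.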

[10] = NCI Yeast Anticancer Drug Screen. Data for the wt2 strain (AID 169); settings: S. cerevisiae wt2 strain growth inhibition, active compounds read high
How it was run: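 Steps: yeast strain treated with compound; growth recorded; inhibition calculated relative to cultures given vehicle alone.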

[11] = NCI Yeast Anticancer Drug Screen. Data for the mlh1 strain (AID 171);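 note: 0% = growth of vehicle-treated control cultures of the same strain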; settings: S. cerevisiae mlh1 strain growth inhibition, active compounds read high
How it was run: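 Yeast screen: mutant strain plus compound, growth scored against vehicle control wells.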

[12] = NCI Yeast Anticancer Drug Screen. Data for the mlh1 rad18 strain (AID 175); settings: S. cerevisiae mlh1 rad18 strain growth inhibition, active compounds read high
How it was run: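 Compound-treated yeast growth, normalised to vehicle controls. Strain bears defined DNA repair mutations.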

[13] = NCI Yeast Anticancer Drug Screen. Data for the rad18 strain (AID 177); settings: S. cerevisiae rad18 mutant growth inhibition, active compounds read high
How it was run: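 Inhibition values reflect reduced yeast growth compared with vehicle-treated controls, using a strain engineered with a DNA damage repair defect.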

[14] = NCI Yeast Anticancer Drug Screen. Data for the cln2 rad14 strain (AID 165);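 note: 0% = growth equal to vehicle treated cultures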; settings: S. cerevisiae cln2 rad14 strain, active compounds read high
How it was run: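 The screen exposed genetically defined yeast (cln2 rad14) to test compounds and scored growth inhibition relative to vehicle-treated controls.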

[15] = NCI Yeast Anticancer Drug Screen. Data for the sgs1 strain (AID 173);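 note: 0% = growth of vehicle-only control cultures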; settings: S. cerevisiae sgs1 mutant, active compounds read high
How it was run: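 Inhibition of yeast growth served as the measure. The mutant strain was treated with each compound, and growth was normalised to cultures receiving vehicle alone.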

[16] = at 5.0 µM (retest, dose inferred, filed as 0.5)
[17] = at 50.0 µM (retest, dose inferred, filed as 5.0)

Measured: growth inhibition

CCN(CC)N=Nc1c(C(N)=O)n[nH]c1C
active: [1]; at 100.0 µM 93% | [3]; at 100.0 µM 80% | [4]; at 50.0 µM 85.3% | [4]; at 100.0 µM 92% | [13]; at 100.0 µM 83%
inactive: [1]; at 1.2 µM 0% | [1]; at 3.7 µM -3% | [1]; at 11.0 µM 8% | [1]; at 33.0 µM 47% | [2]; at 1.2 µM -6% | [2]; at 3.7 µM -5% | [2]; at 11.0 µM -7% | [2]; at 33.0 µM -5% | [2]; at 100.0 µM 0% | [3]; at 1.2 µM -2% | [3]; at 3.7 µM 3% | [3]; at 11.0 µM 5% | [3]; at 33.0 µM 31% | [4]; at 1.2 µM -10% | [4]; at 3.7 µM -8% | [4]; [16] -138% | [4]; at 11.0 µM 9% | [4]; at 33.0 µM 54% | [4]; [17] 56% | [5]; at 1.2 µM 2% | [5]; at 3.7 µM 1% | [5]; [16] -46% | [5]; at 11.0 µM 8% | [5]; at 33.0 µM 2% | [5]; [17] -40% | [5]; at 50.0 µM 15.8% | [5]; at 100.0 µM 27% | [6]; at 1.2 µM -2% | [6]; at 3.7 µM 1% | [6]; at 11.0 µM 0% | [6]; at 33.0 µM 3% | [6]; at 100.0 µM 23% | [7]; [16] -62% | [7]; [17] -35% | [7]; at 50.0 µM -0.05% | [8]; at 1.2 µM -5% | [8]; at 3.7 µM 1% | [8]; at 11.0 µM 0% | [8]; at 33.0 µM 0% | [8]; at 100.0 µM 4% | [9]; at 1.2 µM -15% | [9]; at 3.7 µM -12% | [9]; [16] -65% | [9]; at 11.0 µM -9% | [9]; at 33.0 µM -9% | [9]; [17] -84% | [9]; at 50.0 µM -22.8% | [9]; at 100.0 µM -2% | [10]; at 1.2 µM -1% | [10]; at 3.7 µM 0% | [10]; at 11.0 µM -1% | [10]; at 33.0 µM -1% | [10]; at 100.0 µM 2% | [11]; at 1.2 µM 6% | [11]; at 3.7 µM -6% | [11]; at 11.0 µM -5% | [11]; at 33.0 µM -2% | [11]; at 100.0 µM -3% | [12]; [16] -124% | [12]; [17] -75% | [12]; at 50.0 µM 40.4% | [13]; at 1.2 µM -2% | [13]; at 3.7 µM 0% | [13]; at 11.0 µM 6% | [13]; at 33.0 µM 23%

Nc1nc(N)c2c(n1)CCC(S(=O)(=O)c1ccc3ccccc3c1)C2 (stereo not drawn)
active: [4]; [17] 72% | [5]; [16] 83% | [5]; at 33.0 µM 80% | [5]; [17] 91% | [5]; at 50.0 µM 84.9% | [5]; at 100.0 µM 80%
inactive: [1]; at 1.2 µM 26% | [1]; at 3.7 µM 44% | [1]; at 11.0 µM 54% | [1]; at 33.0 µM 62% | [1]; at 100.0 µM 65% | [2]; at 1.2 µM -2% | [2]; at 3.7 µM 14% | [2]; at 11.0 µM 12% | [2]; at 33.0 µM 19% | [2]; at 100.0 µM 15% | [3]; at 1.2 µM 23% | [3]; at 3.7 µM 35% | [3]; at 11.0 µM 39% | [3]; at 33.0 µM 40% | [3]; at 100.0 µM 40% | [4]; at 1.2 µM -3% | [4]; at 3.7 µM 13% | [4]; [16] 56% | [4]; at 11.0 µM 32% | [4]; at 33.0 µM 45% | [4]; at 50.0 µM 49.2% | [4]; at 100.0 µM 54% | [5]; at 1.2 µM 14% | [5]; at 3.7 µM 46% | [5]; at 11.0 µM 65% | [7]; [16] 49% | [7]; [17] 60% | [7]; at 50.0 µM 36% | [8]; at 1.2 µM -3% | [8]; at 3.7 µM 6% | [8]; at 11.0 µM 0% | [8]; at 33.0 µM 8% | [8]; at 100.0 µM 6% | [14]; [16] 5% | [14]; [17] 7% | [14]; at 50.0 µM 6.95% | [9]; at 1.2 µM -41% | [9]; at 3.7 µM -27% | [9]; [16] 32% | [9]; at 11.0 µM -27% | [9]; at 33.0 µM 3% | [9]; [17] 30% | [9]; at 50.0 µM -7.8% | [9]; at 100.0 µM 2% | [10]; at 1.2 µM -35% | [10]; at 3.7 µM -8% | [10]; at 11.0 µM 1% | [10]; at 33.0 µM 5% | [10]; at 100.0 µM 23% | [11]; at 1.2 µM -5% | [11]; at 3.7 µM 3% | [11]; at 11.0 µM 8% | [11]; at 33.0 µM 10% | [11]; at 100.0 µM 9% | [15]; at 1.2 µM 16% | [15]; at 3.7 µM 45% | [15]; at 11.0 µM 55% | [15]; at 33.0 µM 56% | [15]; at 100.0 µM 44% | [12]; [16] 48% | [12]; [17] 54% | [12]; at 50.0 µM 13.6% | [13]; at 1.2 µM 7% | [13]; at 3.7 µM 1% | [13]; at 11.0 µM 8% | [13]; at 33.0 µM 20% | [13]; at 100.0 µM 22%
